Bioassay records (PubChem)
In the library only some 19% were active in any assay of this set; here they are far more common.
DT40 TDP1 no CPT: qHTS for Inhibitors of human tyrosyl-DNA phosphodiesterase 1 (TDP1): qHTS in cells in absence of CPT. Potency, µM (titrated, usually from 46.2 µM), usual class: inhibitors. DT40 Tdp1-/- hTDP1 cells, no CPT, ATP luminescence, 48 h. actives 15% (n = 420,000); further: nearly all actives have a fitted effect of over 55% in size
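Chicken DT40 Tdp1-/- cells stably complemented with human TDP1 were seeded at 400 cells/well with DMSO in place of 20 nM camptothecin. After compound pinning, cells grew at least 48 hr at 37 °C; viability read by CellTiter-Glo luminescence.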
ELG1 repair inh: ELG1-dependent DNA repair inhibition; Potency, µM (doses to about 46.1 µM), most hits filed as inhibitors; HEK293T ELG1-luciferase reporter, luminescence, 16 h; DNA damage induced by 5-fluorouridine; AID 504467; actives 2.3% (n = 330,000); further: nearly all actives have a fitted effect of over 55% in size
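Reporter activity after DNA damage by 5-fluorouridine is monitored. Compound-treated cells incubate 16 hr at 37 °C, then ONE-Glo is added for 30 min before luminescence reading.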
IL-1B inflam inh: inhibitors of inflammasome signaling (IL-1 beta secretion) | THP-1 LPS/ATP IL-1B secretion, AlphaLISA, 16 h; hits give low values | activity change, % at 57.5 µM | actives 4.7% (n = 360,000) | AID 743279; in the data active means activity change below about -50%; inconclusive means mostly about -30% to -49%
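THP-1 cells pretreated 1 hr with compounds (up to 57.5 uM final), then stimulated with LPS (250 ng/mL final) plus ATP (1.25 mM final); secreted IL-1B measured by AlphaLISA after 16 hr, decreased signal indicating inhibition.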
TDP1 cell CPT: growth inhibition of DT40 Tdp1-/-;hTDP1 cells with camptothecin (screen for TDP1 inhibitors); AID 686979; chicken DT40 Tdp1-/-;hTDP1 cells + 20 nM CPT, ATP luminescence, 48 h; Potency, µM (series often up to 46.2 µM), most hits filed as inhibitors; actives 12% (n = 420,000); further: nearly all actives have a fitted effect of over 55% in size
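Chicken DT40 Tdp1-/- cells stably complemented with human TDP1 were seeded at 400 cells/well in medium containing 20 nM camptothecin, exposed to pin-transferred compounds, and grown at 37 °C for at least 48 hr. Viability was read as ATP luminescence.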
HT1080 IDH1KD tx: toxicity to HT-1080 IDH1 knockdown cells (counter line); HT-1080 IDH1 knockdown viability, ATP luminescence, 48 h; Potency, µM (doses to about 46.1 µM), most hits filed as cytotoxic; actives 2% (n = 360,000)
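CellTiter-Glo luminescence after 48 h compound exposure at 37 degrees C of IDH1-knockdown HT-1080 cells in 5% FBS RPMI. %Activity scaled between DMSO wells and cell-free media wells, with curves fitted and assigned curve classes.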
HT1080NT lethal: kills 2HG-producing HT-1080-NT fibrosarcoma cells; HT-1080-NT fibrosarcoma viability, CellTiter-Glo ATP luminescence, 48 h; Potency, µM (series often up to 46.1 µM), hits mostly cytotoxic; actives 1.6% (n = 360,000); AID 686970;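 further: NT is the 2HG producing partner of a matched IDH1 knockdown line; nearly all actives have a fitted effect of over 55% in size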
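Compounds were tested in concentration-response format on HT-1080-NT cells for 48 hours at 37 degrees C. Cell viability came from CellTiter-Glo luminescence; curves were classified by r2, response magnitude and activity.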
Of the large screens only hits and unclear results are named; the others gave an inactive call. Unless noted, the call rests on the fitted dose curve; in most records, active means well fitted curve in the direction sought with a large enough effect; inconclusive means small, poorly fitted or top-dose-only effect, or another doubt; inactive means no such curve, though single readings can be large; an effect the other way counts as inactive or inconclusive.

CCC(=O)Nc1ccc(S(=O)(=O)N2CCC(c3nc4ccccc4[nH]3)CC2)cc1	DT40 TDP1 no CPT inconclusive, ELG1 repair inh 18µM, TDP1 cell CPT inconclusive
Cc1cnc(C)c(-c2cc(F)cc3c2OC(CNC(=O)C2CCOC2)C3)n1 (centres undefined)	none (no result: ELG1 repair inh, IL-1B inflam inh, HT1080 IDH1KD tx, HT1080NT lethal)
O=C(Nc1ccc2nc(SCC(=O)N3CCOCC3)sc2c1)c1cccc(Br)c1	DT40 TDP1 no CPT 8.2µM, TDP1 cell CPT 13µM (no result: ELG1 repair inh, IL-1B inflam inh, HT1080 IDH1KD tx, HT1080NT lethal)
Cc1cc(N)nc(=O)n1C1CC(O)C(CO)O1 (centres undefined)	none (no result: ELG1 repair inh)
N#Cc1ccccc1NS(=O)(=O)c1cc2c3c(c1)CCN3C(=O)CC2	none
Cc1ccc(O)c(C2=Nc3ccccc3N=C(c3ccco3)C2)c1	DT40 TDP1 no CPT 13µM, TDP1 cell CPT inconclusive, HT1080 IDH1KD tx inconclusive, HT1080NT lethal inconclusive
CCN(CCN(C)C)C(=O)Cn1ncc2c([nH]c3ccc(C)cc32)c1=O	none (no result: ELG1 repair inh, IL-1B inflam inh, HT1080 IDH1KD tx, HT1080NT lethal)
COc1ccc(S(=O)(=O)N(CCCN2CCCC2=O)Cc2cc3cc(C)c(C)cc3[nH]c2=O)cc1	DT40 TDP1 no CPT inconclusive, ELG1 repair inh inconclusive, IL-1B inflam inh -73, TDP1 cell CPT inconclusive
COc1ccc(NC(=O)CN(C)C(=O)c2ccccc2OCC(=O)Nc2cccc(C(F)(F)F)c2)cc1	DT40 TDP1 no CPT inconclusive, TDP1 cell CPT inconclusive
O=C(NC1CC1)C1Nc2ccc(OC(F)(F)F)cc2C2C=CCC12 (centres undefined)	DT40 TDP1 no CPT 13µM, TDP1 cell CPT inconclusive (no result: ELG1 repair inh)
CCOc1ccc(C(=O)OCC(=O)Nc2ccc(SC(F)F)cc2)cc1OCC	none
Cc1ccc(S(=O)(=O)N2CC(O)C[C@H]2C(=O)OCC(=O)N2CCN(c3ccc(F)cc3)CC2)cc1C (some centres undefined)	DT40 TDP1 no CPT 4.11µM, TDP1 cell CPT 10.3µM (no result: ELG1 repair inh)
Cn1ncc2c(N3CCN(c4ccccc4F)CC3)ncnc21	DT40 TDP1 no CPT 23.1µM, TDP1 cell CPT inconclusive
Cc1onc(-c2ccccc2Cl)c1C(=O)Nc1ccccc1	DT40 TDP1 no CPT inconclusive, TDP1 cell CPT 11.6µM
COC(=O)[C@]1(Cc2ccccc2)N[C@H](CN(C)S(=O)(=O)c2ccc(-c3ccccc3)cc2)[C@@H]2C(=O)N(C)C(=O)[C@@H]21	DT40 TDP1 no CPT 21µM, ELG1 repair inh inconclusive, TDP1 cell CPT 26µM
CCN1CCN(S(=O)(=O)c2ccc(Cl)c(C(=O)N(C)C3CCCCC3)c2)CC1	DT40 TDP1 no CPT inconclusive, TDP1 cell CPT inconclusive (no result: ELG1 repair inh)
C[C@H](NC(=O)c1[nH]cnc1C(=O)Nc1cccc(Cl)c1)c1ccccc1	DT40 TDP1 no CPT 16µM, TDP1 cell CPT inconclusive, HT1080NT lethal inconclusive
COc1cc(/C=N/Nc2ncc(C(F)(F)F)cc2Cl)cc(OC)c1OC	DT40 TDP1 no CPT inconclusive, ELG1 repair inh inconclusive, TDP1 cell CPT inconclusive
C#C[C@]1(OC(C)=O)CCC2C3CCC4=CC(=O)CC[C@@H]4C3CC[C@@]21C (some centres undefined)	DT40 TDP1 no CPT 23µM, TDP1 cell CPT inconclusive
Nc1ncc(S(=O)(=O)NCc2ccc(Cl)cc2)cn1	none (no result: ELG1 repair inh, IL-1B inflam inh, HT1080 IDH1KD tx, HT1080NT lethal)
CC(=O)N(CC(O)CO)c1c(I)c(C(=O)NCCO)c(I)c(C(=O)NCC(O)CO)c1I (centres undefined)	none (no result: ELG1 repair inh, IL-1B inflam inh, HT1080 IDH1KD tx, HT1080NT lethal)
C#CCn1c(COc2ccccc2C)nc2ccccc21	DT40 TDP1 no CPT inconclusive (no result: ELG1 repair inh, IL-1B inflam inh, HT1080 IDH1KD tx, HT1080NT lethal)
CC(C)OC(=O)c1cc(NC(=S)Nc2ccc([N+](=O)[O-])cc2)cc(C(=O)OC(C)C)c1	DT40 TDP1 no CPT 12µM, ELG1 repair inh inconclusive, IL-1B inflam inh -101, TDP1 cell CPT 9.2µM, HT1080 IDH1KD tx 21µM, HT1080NT lethal inconclusive
Cc1cc(=O)c2cc(Br)ccc2[nH]1	DT40 TDP1 no CPT 6.51µM, TDP1 cell CPT 6.51µM
CCN(CC(=O)Nc1ccc(OC)cc1)C(=O)Cc1ccsc1	none
COc1cccc2cc(-c3nc(-c4ccccc4F)no3)c(=O)oc12	none (no result: ELG1 repair inh, IL-1B inflam inh, HT1080 IDH1KD tx, HT1080NT lethal)
CCCn1ncc(CN2CCC(n3nccc3NC(=O)c3ccccc3OC)CC2)c1C	TDP1 cell CPT inconclusive
Cc1[nH]n(-c2ccccc2)c(=O)c1/C=N/NC(=O)c1ccc(O)cc1O	DT40 TDP1 no CPT 21µM, TDP1 cell CPT inconclusive, HT1080 IDH1KD tx 23µM, HT1080NT lethal inconclusive
NC(N)=NC(N)=Nc1ccc(SC(F)(F)F)cc1	DT40 TDP1 no CPT 9.2µM, TDP1 cell CPT 10µM
CN(C)CCCNc1nc(N)c([N+](=O)[O-])c(NC2CCCCC2)n1	IL-1B inflam inh inconclusive, TDP1 cell CPT inconclusive
CCOC(=O)c1[nH]cnc1C(=O)Nc1cccc(N)n1	ELG1 repair inh 9.2µM, TDP1 cell CPT inconclusive
COC(=O)c1ccccc1NC(=O)Cn1cc(S(=O)(=O)Cc2ccccc2F)c2ccccc21	DT40 TDP1 no CPT 21µM, TDP1 cell CPT 15µM (no result: ELG1 repair inh, IL-1B inflam inh, HT1080 IDH1KD tx, HT1080NT lethal)
